Experimental data from PubChem BioAssay (NCI).
About 79,000 compounds went through this panel and 15% of them were active in at least one assay; those are over-represented in the sample as a whole. The source made the active and inactive calls. Rule as the data show it: active = growth inhibition above about 70%; inactive = the rest. Where a SMILES comes first, the peptide text is derived from it.

Test: NCI Yeast Anticancer Drug Screen. Data for the rad50 strain (AID 155);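 also: 0% = growth of vehicle-only cultures of the same strain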
Details: S. cerevisiae rad50 strain growth inhibition; at 50.0 µM; active compounds read high
In short: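 Relative growth inhibition (compound vs vehicle) was measured in yeast with a defined repair-gene alteration.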

Structure (SMILES)	growth inhibition
CO[C@H]1C=CO[C@@]2(C)Oc3c(C)c(O)c4c(O)c(c(CN5CCN(C)CC5)c(O)c4c3C2=O)NC(=O)/C(C)=C\C=C[C@H](C)[C@H](O)C(C)[C@@H](O)C(C)[C@H](OC(C)=O)[C@@H]1C (stereo not given in full)	-14.5% (inactive)
Cc1ccc2ccccc2c1CC(=O)NN	6.6% (inactive)
CCOC(=O)c1c(C)nc(C)c(C(=O)OCC)c1-c1ccnc2ccccc12	0.9% (inactive)
O=C(O)Cc1ccc(-c2ccccc2)[nH]1	3.35% (inactive)
O=C(Nc1ccc(Cl)cc1)c1ccc(Cl)cc1Cl	-11.8% (inactive)
C=CCc1ccc(OC(=O)Nc2ccc(S(=O)(=O)NC3CCCCC3)cc2)c(OC)c1	33.7% (inactive)
O=C(O)C(O)c1ccc(Cl)cc1Cl (stereo not given)	1.3% (inactive)
COC(=O)c1nc[nH]c1C(=O)OC	10.2% (inactive)
O=S(=O)(Nc1ccnn1-c1ccccc1)c1ccc(NC(=S)Nc2ccccc2)cc1	34.1% (inactive)
CCn1cc2c(=O)n3ncn(-c4ccc(Br)cc4)c3nc2n1	-8.05% (inactive)
Oc1ccccc1C=Nc1ccccc1N=Cc1ccccc1O.[Zn]	6.45% (inactive)
CC(C)C(CN)(c1ccccc1)c1ccccc1	-4.4% (inactive)
CS(=O)CC(=N\N)/C(CS(C)=O)=N/N (stereo not given)	-60% (inactive)
CC(=O)N(C)c1ccc(NC(=S)NC(=O)c2cccc([N+](=O)[O-])c2)cc1	3.55% (inactive)
C[C@@H]1CC[C@]2(C)C3(C)CC[C@]2(OC3=O)[C@@]12CC(c1ccoc1)OC2=O (stereo not given in full)	-5.9% (inactive)
CS(=O)(=O)OCCC(COS(C)(=O)=O)NC(=O)c1ccccc1 (stereo not given)	-3.75% (inactive)
Cc1ccc2[nH]c(C)c(C(=O)c3ccncc3)c2c1	-2.75% (inactive)
Nc1ccc(N=Nc2ccccc2)c(N)c1	29.5% (inactive)
NC(N)=NCCCS	11.9% (inactive)
Cc1ccc(N(C(=O)CC(=O)N/N=C/c2ccccc2O)C(=O)c2ccccc2)cc1	-6.55% (inactive)

Structure (SMILES)	growth inhibition
O=C(O)c1ncn2c(=O)n(CCCl)nnc12	-18.9% (inactive)
CCc1c(C)c2cc(N)ccc2[nH]c1=O	-8.05% (inactive)
Oc1cc(CN2CCOCC2)c(O)c(CN2CCOCC2)c1CN1CCOCC1	5.25% (inactive)
CCC(C)C(N)C(=O)NC(Cc1ccc(O)cc1)C(=O)O (stereo not drawn) (H-Ile-Tyr-OH; configuration not given here)	16.4% (inactive)
Clc1ccc2c(NCCCCN=Cc3ccccc3)ccnc2c1	-9.55% (inactive)
CC(=O)Oc1cccc(CN2CCc3ccccc3C2)c1	-3.05% (inactive)
C=C(C)CC1(C)C(=O)CCC1O (stereo not given)	-13.7% (inactive)
CCCNCC(O)CNc1ccc(Cl)cc1 (stereo not given)	3.1% (inactive)
CCOC(=O)C(C)CC(C)C(=O)OCC (stereo not given)	20.6% (inactive)
CC(=O)Nc1ccn(C2OC(COC(C)=O)C(OC(C)=O)C(OC(C)=O)C2OC(C)=O)c(=O)n1 (stereo not given)	0.3% (inactive)
NC(=O)c1ccc[n+](CC(=O)Nc2ccccc2)c1	-5.6% (inactive)
C/C=C(/c1ccccc1)c1ccc(N(C)C)cc1	2.25% (inactive)
CCCCNC(=O)Oc1c(Cl)cc(Cl)c(Cl)c1[N+](=O)[O-]	16.2% (inactive)
CSc1ncnc2c1ccn2C1OC(COP(=O)(O)O)C(O)C1O (stereo not given)	21.8% (inactive)
NC(=O)C1C[C@@H](O)CN1C(=O)c1ccc2c(c1)OCO2 (stereo not given in full)	-11.6% (inactive)
Cc1c(Cl)cc([N+](=O)[O-])cc1Cl	-13.2% (inactive)
N/N=C(\N)SCc1ccc(N=C=S)cc1	-4.8% (inactive)
COc1cccc(CN(CC(=O)O)S(=O)(=O)c2ccc(C)cc2)c1	-6.2% (inactive)
Cc1cc(CN2CCCCC2)c(O)c(CN2CCCCC2)c1	-4.3% (inactive)
COc1cc(C(=O)Nc2cccc(Cl)c2Cl)cc(OC)c1OC	-7.45% (inactive)
